Data from ChEMBL document CHEMBL3988442, “University of Dundee, Small-Polar-MMV Screening Library” (2021).
Hit rate of the full screen: of about 48,000 compounds, about 13,000 (27%) showed an effect of 50% or more. Some of the results follow.

Test system: Wolbachia pipientis
Assay: Anti-Wolbachia Cell-Based Screen
Format: functional
Set-up: scale not given: in the data most compounds retested in dose-response had high values
Details: 5 µM

SMILES | Percent Effect [%]
O=C(CN1CCCS1(=O)=O)Nc1ccc(OC(F)F)cc1 | 5.702
CN(C)c1ccc2c(c1)CN(C(=O)c1ccnnc1)C2c1cnco1 (stereo not drawn) | -12.4
Cn1cccc1CN1CCC2(CCCN(C(=O)c3cnccn3)C2)C1.O=C(O)C(F)(F)F (stereo not drawn) | -0.2095
Cc1c(NCC(C)(C)C)cccc1C(=O)NCc1ncnn1C | -8.622
CC(O)CN1CCC(CNCc2cn(-c3ccccc3)nn2)CC1 (stereo not drawn) | 3.471
CN(C)C(=O)CO[C@H]1CN(Cc2cccc(F)c2)[C@@H]2CCCO[C@H]12.O=C(O)C(F)(F)F | 5.103
CC(C)NC(=O)[C@@H]1C[C@@H](N)CN1C(=O)CCSCc1ccc(F)cc1 | -8.578
COc1ccc(CN2CCO[C@H]3[C@H](OCCN4CCCC4)CC[C@@H]32)cc1.O=C(O)C(F)(F)F.O=C(O)C(F)(F)F | 97.25
Cc1ccc2c(c1C)OCC2NCc1ccc(C#N)cc1 (stereo not drawn) | 6.111
O=c1oc(-c2ccc(F)cc2)nn1CN1CCN(CC2CC2)CC1 | 89.16
Cc1ccc(N2CCC(C(O)c3cccs3)CC2)nn1 (stereo not drawn) | 12.98
Cc1cc(C2CCCN2C(=O)NCc2ccccn2)on1 (stereo not drawn) | -32.12
CN1CCN(Cc2cn3c(n2)CN(C(=O)c2ccco2)CC3)CC1 | -12.05
Cc1occc1CNC(=O)Nc1ccc2nc(N3CCOCC3)oc2c1 | -9.739
O=C(O)C(F)(F)F.O=C1CC(c2ccncc2)C2(CCN(C(=O)c3cccs3)CC2)N1 (stereo not drawn) | 1.39
CC(COc1ccccc1)NS(C)(=O)=O (stereo not drawn) | -8.999
CCc1ncc(C(=O)N2CCC(O)(CN3CCOCC3)C(C)(C)C2)cn1 (stereo not drawn) | 21.42
CNC(=O)[C@@H](c1ccccc1F)N1CCC[C@H]1C(=O)NC1CC1.Cl | 0.6767
CCCN(CCC)C1(Cc2cc(-c3cccc(O)c3)on2)COC1 | -7.184
COCCOCC(=O)N1CCC(c2ccccc2F)C1 (stereo not drawn) | 5.027
CCOc1cc(NC(=O)N(C)Cc2ncnn2C)ccc1C | -12.81
CCCNCc1cn(C)nc1-c1cccnc1.Cl | 13.76
O=C(c1ccc2c(c1)OCO2)N1CCCC(Nc2ccc(F)cc2)C1 (stereo not drawn) | -14.66
Cc1cc(C(=O)N2CCCCC2c2nc(C)cs2)[nH]n1 (stereo not drawn) | 5.063
COCCn1nc(C(=O)N2CCOCC2C)ccc1=O (stereo not drawn) | 3.322
Cn1ncc2c(=O)[nH]c(CN3CCCC3Cc3ccccc3)nc21 (stereo not drawn) | -2.22

SMILES | Percent Effect [%]
Cc1ccc(C)c(OCCNC(=O)[C@@H]2CCCCN2)c1 | -1.478
Cc1nccc(NCc2cncc3c2CCN(CC2CC2)C3)n1.Cl.Cl | 94.72
COc1cc2cc(C)c(SCCN3CCCC3)nc2cc1OC.Cl | 167.2
Cc1nc(CN(C)C2CCN(Cc3nnc(C4CC4)o3)C2)no1 (stereo not drawn) | 115.8
CC1CCN(S(=O)(=O)NC2CCCCNC2=O)CC1 (stereo not drawn) | 36.47
Cc1cnn(CC2CCCN2Cc2nnc(C3CC3)o2)c1 (stereo not drawn) | 113.6
Cc1cnn(CC2CCN(CC(O)c3ccccc3)CC2)c1 (stereo not drawn) | 3.63
Cc1cccc(Oc2ccccc2CNC(=O)C2CCC(=O)NC2)c1 (stereo not drawn) | 96.69
CN(C(=O)c1cccc(C(=O)NS(C)(=O)=O)c1)c1ccccc1 | -9.633
CN(CC1CCC1)C(=O)c1ccc(-c2nc(C3CC3)n[nH]2)cc1 | 0.7414
CN(CCc1ccccc1)C(=O)CN1C(=O)OC[C@@H]1c1ccccc1 | -12.26
Cn1cc(CN2CC[C@H]3O[C@@H](C(=O)NC4CC4)CC[C@H]32)cn1.O=C(O)C(F)(F)F.O=C(O)C(F)(F)F | 2.978
COCCc1noc(CN2C(=O)OC[C@@H]2C(C)C)n1 | -4.227
Cc1cccc(CN2CCN(c3ncnc4[nH]ccc34)CC2CCO)n1 (stereo not drawn) | 6.168
CC(NC(=O)Cn1ccc(=O)n(C)c1=O)c1cc(F)ccc1F (stereo not drawn) | 123.1
CNC(=O)Nc1cnc2cc(Cl)ccc2c1O | 96.42
C=Cc1cccc(CN2C[C@H]3CC[C@@H]2CN(Cc2c(C)noc2C)C3)c1 | -8.639
CC(=O)Nc1nc(C(=O)N2CCCC2Cn2cccn2)cs1 (stereo not drawn) | 136.5
N[C@@H]1CC[C@H](C(=O)NCCn2cc(Cl)cn2)C1 | -5.887
CS(=O)(=O)N1CCOCC2(CCN(c3cnccn3)CC2)C1 | -8.044
CCNC(=O)Nc1cccc(F)c1C(=O)NC1CCCC1 | 2.869
CSCCC(Nc1nc(C)cc(C)n1)C(=O)NC1CC1 (stereo not drawn) | 102.4
CCc1ccc(CNC2(c3ccc(F)cc3)CCOCC2)o1 | 6.225
COc1ccc(CN2CC(O)CN(C(=O)c3ccccc3)CC2=O)cc1 (stereo not drawn) | 119
COc1cccc(CN2CCCC2Cn2nc(C)nc2C)c1 (stereo not drawn) | 137
Cc1ccc2nc(C3CCCN3Cc3csc(C)n3)[nH]c2c1 (stereo not drawn) | 2.616

SMILES | Percent Effect [%]
Cc1nc2sccn2c1CNc1ccc(C(=O)O)cc1 | 3.655
O=C(CN1CC(n2cccn2)C1)NCCCc1ccccc1 | -6.652
CC(C)(C)c1nnc2n1C(C(=O)N1CCN(c3ncccn3)CC1)CC2 (stereo not drawn) | 115.5
Cc1nc(-c2ccccc2)sc1CSCCS(C)(=O)=O | 5.255
OC(CN1CCCCc2ccccc21)Cn1cccn1 (stereo not drawn) | -5.145
O=C(NCCn1ccnc1)c1csc(Br)c1 | 7.312
COCCN1CCCC(c2ncc(C(=O)N(C)C)c(C)n2)C1 (stereo not drawn) | 128.7
O=C(Nc1ccc(-n2cccn2)c(F)c1)C1CCN(C(=O)C2CC2)CC1 | -6.661
COc1cc(CN(C)C(=O)NC2CC2)ccc1SC | 1.322
CCNc1cc2c(nn1)CCN(C(=O)c1cccc3c1OCO3)C2 | 107.3
CCCN(CC(=O)NC)C(=O)c1ccc(-c2ccsc2)nc1C | -3.974
O=C(c1ccoc1)N1CCc2ncnc(NCc3ccccn3)c2CC1 | 2.356
CCN(Cc1ccncc1)c1cc(C2CCNCC2)nc(C)n1 | 95.16
CSC1(CNC(=O)N(C)Cc2sccc2C)CCOCC1 | 7.6
Cc1nc(C(=O)N2CCCC(c3ccc4sc(N)nc4n3)C2)co1 (stereo not drawn) | 130.6
CC(=O)N1CCC2(CCN(Cc3cccc(F)c3)CC2)CC1.O=C(O)C(F)(F)F | 4.828
CN1CC(C(=O)NCCOc2ccc3c(c2)OCO3)CC1=O (stereo not drawn) | 106.4
CC(=O)N(C)CC(=O)NC(CC(C)C)c1cccs1 (stereo not drawn) | 5.598
OC1CCN([C@@H]2CCN(c3nc(-c4ccccc4)no3)C[C@H]2O)CC1 | -5.249
Cc1nnc2n1CCN(CCOc1ccccc1)C2 | 2.68
Cc1cc(C)n(C2CCCN(C(=O)CCCc3ccccn3)C2)n1 (stereo not drawn) | 93.32
O=C(NCC(F)(F)F)c1coc(COc2cccc(F)c2)n1 | -8.912
Cc1ccc(CN2CCCC3(COCCN(Cc4c[nH]nn4)C3)C2)o1.O=C(O)C(F)(F)F.O=C(O)C(F)(F)F (stereo not drawn) | -14.33
O=C1OC2(CCNCC2)CN1CC(=O)N1CCCC1c1nccs1 (stereo not drawn) | 1.843
CN(C)C(=O)C1CN(Cc2ccc(C#N)cc2F)c2ccccc2O1 (stereo not drawn) | -1.206
O=C([C@H]1C[C@@H]2CN(c3ncc(F)cn3)C[C@H]1O2)N1CCOCC1 | 99.35

SMILES | Percent Effect [%]
Cc1nc2cc(=O)[nH]n2c(C)c1CC(=O)Nc1cnn(C(C)(C)C)c1 | -8.028
CC1(C)C[C@H](CCNC(=O)c2ccncc2)c2ccccc2O1 | 152.5
O=C(Cn1cc(C2CC2)nn1)NC(c1cc(F)ccc1F)C1CC1 (stereo not drawn) | -5.532
Cc1nn(C)c2c(NCc3cccnc3)nc(C3CC3)nc12 | -0.9652
O=C(Cc1ccsc1)N1CCC2(CCCN(CC3CCOCC3)C2)C1 (stereo not drawn) | -0.5355
Cc1nc(N2CCCC2C(=O)NC(C)(C)CO)nc2ccccc12 (stereo not drawn) | -14.27
O=C(c1ccc(N2CCCC2)nn1)N1CCCC(n2cccn2)C1 (stereo not drawn) | 6.785
O=C(c1csc(-c2ncccn2)n1)N1CCN(C2CCCC2)CC1 | -8.107
CCOC(=O)CCCNC(=O)CN1CCN(c2ncccn2)CC1 | -1.703
CNC(=O)c1ccc(-c2ccc(CNS(=O)(=O)N(C)C)cc2)nc1C | 96.06
CCO[C@@H]1CN(Cc2scnc2C)[C@@H]2CCCO[C@@H]21.O=C(O)C(F)(F)F.O=C(O)C(F)(F)F | -1.893
O=C(NC1(c2cccc(F)c2)CCOCC1)c1ccoc1 | -9.671
Cc1nc(CN(C)c2nccc(N(C)C)n2)cs1 | -6.579
O=C(c1cnc(Nc2ccccc2)nc1)N1CCC2(CCNCC2)CC1 | 2.873
OCC1CCCN1c1cc(NCc2cccs2)ncn1 (stereo not drawn) | 94.03
Cc1[nH]ncc1CCCNC(=O)Nc1ccc2c(c1)OC1(CCCC1)O2 | -12.99
CCOCCN1CCN(Cc2nc(C)no2)CC1CC (stereo not drawn) | -13.77
O=C(CCN1CCc2[nH]nc(C(F)(F)F)c2C1)Nc1ccccc1 | -5.362
Cn1cc(CN2CCCC3(CCN(c4nncs4)C3)C2)cn1.O=C(O)C(F)(F)F (stereo not drawn) | -2.653
COCc1cccc(CNCc2c(C)nn(C)c2N2CCOCC2)c1 | 117.6
Cc1cc(C)n(CC(C)CNC(=O)NCc2ccco2)n1 (stereo not drawn) | 7.726
c1ccc(CN2CCOC[C@H]2c2nc(-c3ccncc3)c[nH]2)nc1 | -4.896
Cc1ccc(F)c2c1N(C(=O)c1cn(CC(=O)N(C)C)nn1)CCC2 | 115.7
Cc1cccc(C2(CNC(=O)C(C)S(C)(=O)=O)CCCC2)c1 (stereo not drawn) | 0.1525
CCC[C@@H]1CN(Cc2cnc(-c3cccs3)nc2)C[C@H]1C(=O)O | -4.575
